Inconclusive results are not listed. Activity calls are given as the source filed them. The call rests on the fitted dose curve; in most records, active means well fitted cell-killing curve with a large enough effect; inconclusive means small, poorly fitted or top-dose-only effect, or effect the other way; inactive means no such curve, though single readings can be large or run the other way.
experiment: Quantitative High-Throughput drug screen in 47 multiple myeloma cell lines against the NCATS MIPE library collection: RPMI8226_ATCC cell viability assay (AID 1919871); conditions: RPMI8226 myeloma viability, CellTiter-Glo ATP luminescence, 48 h; series mostly up to 45.8 µM; further: nearly all actives have a fitted effect of over 30% in size
Summary of the method: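 ATP-based CellTiter-Glo luminescence after 48 h drug exposure (37 °C, 5% CO2) of 500 myeloma cells per well. DMSO-only wells set 100% viability, media-only wells 0%; MIPE 4.0 library added by pin tool.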
Potency means the concentration at half of the fitted maximal effect.

Row | Structure (SMILES) | Potency
1 | COc1ccc(C=Cc2cc(OC)c(OC)c(OC)c2)cc1NC(=O)[C@H](N)CO | 26.4 nM (active)
2 | CCN(CC)Cc1ccc2cc(COC(=O)Nc3ccc(C(=O)NO)cc3)ccc2c1 | 1050 nM (active)
3 | CC(=O)OCC(=O)[C@@]1(O)CC[C@H]2[C@@H]3CCC4=CC(=O)CC[C@]4(C)[C@@H]3C(=O)C[C@@]21C | inactive
4 | COc1ccc2c(c1OC)C(=O)OC2[C@H]1c2c(cc3c(c2OC)OCO3)CCN1C (stereo partly specified) | 3720 nM (active)
5 | COc1cccc2c1C(=O)c1c(O)c3c(c(O)c1C2=O)C[C@@](O)(C(C)=O)C[C@H]3O[C@H]1C[C@H](N)[C@H](O)[C@H](C)O1 | 235 nM (active)
6 | CCOC(=O)N1CCN([N+]([O-])=NOc2ccc([N+](=O)[O-])cc2C#N)CC1 | 1050 nM (active)
7 | C[C@H]1O[C@H](O[C@H]2[C@H](O)[C@@H](O)[C@@H](O[C@H]3[C@H](O)[C@@H](O)C(O)O[C@H]3CO)O[C@H]2CO)[C@H](O)[C@@H](O)[C@H]1N[C@H]1C=C(CO)[C@@H](O)[C@H](O)[C@@H]1O (stereo partly specified) | inactive
8 | CC[C@H]1OC(=O)[C@H](C)[C@@H](O[C@H]2C[C@@](C)(OC)[C@@H](O)[C@H](C)O2)[C@H](C)[C@@H](O[C@@H]2O[C@H](C)C[C@H](N(C)C)[C@@H]2O)[C@](C)(OC)C[C@@H](C)C(=O)[C@H](C)[C@@H](O)[C@]1(C)O | inactive
9 | COc1ccc(S(=O)(=O)Nc2cccnc2Nc2ccc(O)cc2)cc1 | 526 nM (active)
10 | COc1cc(C)c(C=CC(C)=CC=CC(C)=CC(=O)O)c(C)c1C | 1480 nM (active)
11 | CCCCCCCCc1ccc(CCC(N)(CO)CO)cc1 | 9350 nM (active)
12 | C[C@H](CCC(=O)O)[C@H]1CC[C@H]2[C@@H]3[C@H](O)C[C@@H]4C[C@H](O)CC[C@]4(C)[C@@H]3CC[C@]12C | inactive
13 | C[N+](C)([O-])CCNc1ccc(NCC[N+](C)(C)[O-])c2c1C(=O)c1c(O)ccc(O)c1C2=O | inactive
14 | CCOC(=O)[C@H](CCc1ccccc1)N[C@@H](C)C(=O)N1[C@@H](C(=O)O)C[C@H]2CCC[C@@H]21 | 20900 nM (active)
15 | Oc1ccc(-c2ccc(-c3cc(Nc4cccc(CNC5CC5)c4)n[nH]3)cc2)c(O)c1 | 9350 nM (active)
16 | C=CCNC1=C2C[C@@H](C)C[C@H](OC)[C@@H](O)[C@@H](C)C=C(C)[C@H](OC(N)=O)[C@@H](OC)C=CC=C(C)C(=O)NC(=CC1=O)C2=O | 1050 nM (active)
17 | CC(C)(O)Cn1c(NC(=O)c2ccc(-c3cn[nH]c3)s2)nc2cc(CN3CCOCC3)ccc21 | 2350 nM (active)
18 | COc1cc(OC)cc(-c2ccc3ncc4ccc(=O)n(-c5ccc(N6CCNCC6)c(C(F)(F)F)c5)c4c3c2)c1 | 11800 nM (active)
19 | CN(C)CCN1C(=O)c2cccc3cc(N)cc(c23)C1=O | 16600 nM (active)
20 | CON=C(C(=O)N[C@@H]1C(=O)N2C(C(=O)O)=C(Cn3ccc(=N)n3CCO)CS[C@H]12)c1csc(N)n1 | inactive
21 | COC[C@H](NC(=O)c1cnc(C)s1)C(=O)N[C@@H](COC)C(=O)N[C@@H](Cc1ccccc1)C(=O)[C@@]1(C)CO1 | 187 nM (active)
22 | COc1cccc2c1C(=O)c1c(O)c3c(c(O)c1C2=O)C[C@@](O)(C(=O)CO)C[C@@H]3O[C@H]1C[C@H](N)[C@H](OC2CCCCO2)[C@H](C)O1 (stereo partly specified) | 7430 nM (active)
23 | O=c1ccn([C@@H]2O[C@H](CO)[C@H](O)[C@@H]2F)c(=O)[nH]1 | inactive
24 | Cn1cc(CNCC2CCN(c3ncc(C(=O)NO)cn3)CC2)c2ccccc21 | 66.2 nM (active)
25 | CC(=O)NCC(=O)N1[C@H]2CC[C@H]1c1cc(Nc3ncc(C(F)(F)F)c(NC4CCC4)n3)ccc12 | 5900 nM (active)
26 | CC(C)N(CC[C@H](c1ccccc1)c1cc(CO)ccc1O)C(C)C | inactive
